Here are results for 67 sequences from PubChem BioAssay AID1347423 (Functional Genomics Laboratory (NCATS/FGL), 2020).

In all, about 52,000 sequences went through this assay and about 210 (0.4%) were called active. Many of the other results were omitted from the sample, so actives are more common in it than they were. A number with no mark means an inactive call.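 Rule for the calls: active = gene whose silencing raises cell survival under the drug, median off-target-corrected z-score across its silencing RNAs 2 or more; inactive = the rest.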

This experiment in a line: Resistance to Poly (ADP-Ribose) Polymerase inhibitor: Gene Identification via Genome-wide siRNA Screen. As to conditions: mouse BRCA2 R2336H ES cells, olaparib, CellTiter-Glo viability; hits give high values. Summed up:
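Mouse BRCA2 R2336H ES cells were reverse-transfected with siRNA (20 nM final), treated at 48 h with 500 nM olaparib, and read by CellTiter-Glo after 72 h. Scores: MAD-based z per siRNA, median per gene, seed off-target correction.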
On the technique in general: Cellular ATP, detected with luciferase, serves as a proxy for viable cell number.
For the sequence GCUGACCCAGCUAUGUACUTT against 4930519N13Rik, the z-score is -0.26.
Turning to GGGUUUAAUCAUGAUAGAATT against E130014J05Rik, the z-score was 3.95 (active).
Take GGUUGAACCCACUCUGCAATT against Olfr1113: the z-score was -2.16.
As to “CCAGAGUAAGAGUAAAAGCTT against Mamdc2”, the z-score was 1.32.
In the case of GGAGUGAUUAACCUAACUCTT against Crip3, the z-score is -0.183 (active).
The figure for GUCUGUAUUCCUAGAUUCCTT against Olfr794 is 0.287; for CCUACAUUCACCAAAAGGUTT against Usp9y it is 0.561.
The figure for “GGGACCCUUCUACAAAAACTT against Pias3” is 2.3 (active); for GGAUUGUGCUGUGAAACAUTT against Pilrb it is -1.98.
Under CCCUCAACUUUCAGAUCAGTT against Ard1 stands 0.611; under “GGGAAAUGGCUCAUACUGGTT against 2210010C04Rik”, -0.608; under CCAGUCCUACUUAGCAAAGTT against BC046404, 1.34.
As for GCAUUCAAGCAACCACGAATT against Ptdss1, the z-score is -0.153.
Under GGAAUUUGAUUCUCUGCCUTT against 6820429M01 stands 0.0636.
As to GGACUCUUUUCUACGUGGATT against Klhl1, the z-score is 3.47 (active).
Take GGCCGAGUACAAACGUGGATT against AU019532: the z-score is 0.561.
For CCCUUGAAGAUCACUUAGCTT against Apln, the z-score is 0.228.
As for “GCAACUAGCCUGUUCUAUCTT against AI325941”, the z-score was 1.68.
GGAGUUUGAGACACUCUGCTT against Apg4d: the z-score was 0.266.
GGAAUGUCCACAUUUUGUATT against Tigd5: the z-score was 0.00592.
The figure for GCUCAGACCAUAGUUUCUATT against A930002I21Rik is 1.53; for GGAUCUCUGUUUCUCAAAATT against Slc19a3 it is 0.771; for GGUCUCCCUUCAGUAUGAGTT against Ela3b it is 2.47 (active).
The figure for GGAGAAGGAGGUGAUAAUGTT against Sart1 is 0.088; for GCUGCAUCCGUAGAUGUUGTT against Fthfd it is -0.992; for GUGAUGACUGAGCUUCUAATT against Olfr1446 it is -1.51.
Under CCACAGCCAAAUGCACAAGTT against Gm1631 stands -0.237; under GGAAUGCCGGAUUGCUCACTT against BC008163, 1.25.
Consider “GGAAGUUCAACACCUCCAGTT against BC023296”, for which the z-score was -0.673.
The figure for GGCCUAAGGACAAUUAUUUTT against 9130022A01Rik is 0.222; for CCCACCUAGGUUCAUCCCATT against Fath it is 2.93 (active).
The figure for GAUCUUAUAUGUUGGUGGUTT against V1rc2 is -0.413; for CCAAUCUCUACCGUCUCCUTT against Camp it is -0.0705; for GACAAGACAAGUUUUGGUATT against Elmo1 it is -0.497.
The figure for GGAAAUUUUGGAGAUGAUATT against 5730444A13Rik is -0.496.
For the sequence GGACGGACAUUUAUGACCCTT against Cpsf3, the z-score is -0.072.
Under GGCUCAACUGUGUUAAACATT against Tnfrsf4 stands 0.801; under GGCAAACAAAUGGUUUGUUTT against D430030K24Rik, 2.76 (active).
With CCCACUCCAAACAUCUAAATT against Gadd45b, the z-score is 0.111.
The figure for GGCUCAUCAAAGGAAGAAATT against Araf1 is 1.44 (active); for “CCACGUGUUUGCAUUCAAATT against Gdd1” it is 0.222; for GGGAAAAUGCUUUGUUGGATT against Rqcd1 it is 1.97 (active).
The figure for “GCAAUCAUUAAGCAGAUCATT against Prkce” is -2.49.
Take “GCCAUUAAUCUCACAUGUATT against A930001N09Rik”: the z-score was -0.871.
Under GGAUUACGGUCACUGCCAUTT against Gabrr2 stands 1.39.
The figure for “GGUGUUCCUGUCUUUCAUGTT against Chordc1” is -1.35; for GGAAGUUUCUGAAUGCUGUTT against Klrd1 it is 2.01 (active).
The figure for GCUGAGAGAAAGGUUCACATT against Tube1 is -1.3.
In the case of GGACGAACCUUUAUACCAGTT against Arhgef15, the z-score was -1.21.
Consider “GCAUGAAAACACGUUUGGGTT against Hdac11”, for which the z-score is 0.768.
The figure for GCACUGGAAUCAAACCAUCTT against Ppp2r5b is 2.45 (active).
Regarding CCGCACAGACCAUAGUAGATT against 1700121L12Rik, the z-score is 0.0169.
The figure for “GCAUGAUUUAGAUCGAGUATT against Uqcrfs1” is -1.17; for “GGUCUUCUACAACUCGGAATT against Sgpp1” it is -0.0398 (active); for GCAAGUUAUCCAGCACUCATT against Ylpm1 it is -1.57.
Under “CGAAGGGACCGAAGAAUCCTT against 5730538E15Rik” stands -0.602.
The figure for GGCAAGAGAAUUCAGAUCUTT against Slc5a1 is 2.6; for “GGAAAUUCAGCAUGGAGCCTT against Vgll4” it is -0.472.
For the sequence GCCGACUGGUUAAAUACAUTT against Nme3, the z-score is -0.45.
As for CGUAAAACUCUUAGGCAUGTT against Npm1, the z-score is 2.54 (active).
For “CAAUAACAGCGAAACAUCCTT against Scn4b”, the z-score is 2.18.
The figure for GGCCAAGCUGAUCAAUAUATT against Oprd1 is -0.0592; for GAUCACAGUCACGAUAUAATT against Prss19 it is -1.28.
Under GGAGAGUACUAAAUUUAAGTT against 4833418A01Rik stands 0.0243.
In the case of GGAAUUUUUGGACAAAGUATT against Grid2, the z-score is -3.07 (active).
Under “GACUCCCACUUACACUCUCTT against Olfr1312” stands -1.08; under GGGUGUACAUUGAAAUUAATT against Epha4, 1.05.
